# IL-2 act: activates IL-2 in a cell-based reporter assay | IL-2 activation reporter assay, cell-based qHTS; stimulated with anti-CD3/CD4/CD28 beads; in transgenic mouse T cells | activation, % (series mostly up to about 46 µM) | actives 0.065% (n = 360,000) | AID 652025; in the data active means activation above about 50%; inconclusive means mostly about 30% to 49%; further: 0% is about no effect
#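 Using fluorescent plate cytometry, EGFP and DsRed are detected in transgenic mouse T cells stimulated 18 h at 37 degrees C with antibody-coated beads after 60 min compound pretreatment.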
# BRCA1 expr up: activators of BRCA1 expression | MCF7-BRCA1-FFLuc reporter, luminescence, 48 h; response scale: scaled: vehicle 0%, 10 µM genistein 100% | Potency, µM (doses to about 46.1 µM), for inactives: top-dose activation, usual class: activators | actives 1.1% (n = 380,000); further: potency means the concentration at half of the fitted maximal effect; nearly all actives have a fitted effect of over 80% in size
#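 First, MCF7-BRCA1-FFLuc cells (2000/well) attach for 2 h; next, compounds are pin-added and incubated 48 h at 37 °C; finally, luciferase reagent is added and luminescence read after 15 min.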
# Nrf2 activator: activators of Nrf2 (ARE) signaling. AREc32 ARE-luciferase reporter (MCF7-derived line), luminescence, 24 h. Potency, µM (highest dose often 46.1 µM), for the others: at the top dose activation, hits mostly activators. actives 0.31% (n = 410,000); further: potency means the concentration at half of the fitted maximal effect; % of control where 0% means no effect; nearly all actives have a fitted effect of over 65% in size
#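 Luciferase luminescence (Steady-Glo, 30 min at room temperature) served as the read-out of ARE activation in AREc32 cells treated with compounds for 24 hr at 37 deg C.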
# N370S GC: inhibits or activates N370S mutant glucocerebrosidase; P04062; N370S GC spleen homogenate, 4MU-glucoside fluorescence; Potency, µM (highest dose often 59.4 µM), for inactives: top-dose activity change, negative = inhibition, most hits filed as inhibitors; actives 0.092% (n = 330,000);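 further: potency means the concentration at half of the fitted maximal effect; 0% = full enzyme activity and -100% = no enzyme basal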
# Integrin act MD: activates integrin-mediated alleviation for muscular dystrophy; alpha7betagal myoblasts, beta-gal FDG fluorescence, 48 h; Potency, µM (series often up to 38.3 µM), inactives show at the highest dose activation, most hits filed as activators; actives 0.064% (n = 350,000); AID 624291;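 further: potency means the concentration at half of the fitted maximal effect; 100% = response of the positive control SU9516; nearly all actives have a fitted effect of over 60% in size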
#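 Alpha7betagal+/- myoblasts (passage 13) were plated 16-24 hr, then exposed to compounds (1:260 dilution of DMSO stock) for 48 hours at 37C. After MPER lysis, β-galactosidase reporter activity was read as FDG fluorescence (ex 480/em 540) after 30 minutes.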
# BCR signal inh: chronic active BCR signaling inhibition. ABC-DLBCL IkBa-CBG/CBR reporter, luminescence ratio, 4 h. Potency, µM (titrated, usually from 46.1 µM), for the others: top-dose activity change, negative = inhibition, most hits filed as inhibitors. actives 0.05% (n = 340,000); active means well fitted inhibition curve with a large enough effect in the signal ratio, with a control signal flat, not every such curve was filed as active; inconclusive means small, poorly fitted or top-dose-only effect, or effect the other way, or a change in a side signal; the % refers to the signal ratio;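 further: potency means the concentration at half of the fitted maximal effect; plate controls were basal doxycycline-induced cells for no effect and cells given 10 µM MG132 for full effect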
#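 Concentration-response series (up to 46 uM) were applied to TMD8 dual-reporter cells for 4 h at 37C with doxycycline. Green/red ratio, after filter-overlap correction, defined %Activity; red signal alone was normalised to basal cells and zero luminescence.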
# * marks the source's active call; other numbers are inactive results; ? = inconclusive; / = not tested or not shown; [ ] = remark or other dose. In the library only some 1.4% were active in any assay of this set; here they are far more common. Unless noted, the call rests on the fitted dose curve; in most records, active means well fitted curve in the direction sought with a large enough effect; inconclusive means small, poorly fitted or top-dose-only effect, or another doubt; inactive means no such curve, though single readings can be large; an effect the other way counts as inactive or inconclusive.
SMILES,IL-2 act,BRCA1 expr up,Nrf2 activator,N370S GC,Integrin act MD,BCR signal inh
O=S1(=O)C=C(Sc2nc3cc(Cl)ccc3o2)c2ccccc21,-0.8,-98.8%,8.91µM*,-0.1%,-43.5%,6.31µM*
C=C(C)CC1(c2ccccc2)Oc2ccccc2-c2nc3cc(Cl)c(Cl)cc3nc21 (centres undefined),/,/,/,1.9%[12.8 µM],/,/
CCOc1ccc(N/C=C\C(=O)c2ccc3c(c2)OCO3)cc1,14.5,4.47µM*,1.7%,/,1.9%,/
Cc1ccc(S(=O)(=O)N2CCN(c3nc(-c4cccs4)nc(C)c3C)CC2)cc1,/,-0.1%,/,/,/,/
CSc1ccccc1C(=O)Nc1nc2ccccc2c(=O)[nH]1,-0.1,11.2µM*,2.9%,2.9%,?,?
COc1ccc(/C=C/C(=O)NC(=S)N2CCOCC2)cc1,-1.1,74.9%,-0.1%,-5.7%,-5.2%,-28.0%
O=C(c1cc(COc2ccc(F)cc2F)on1)N1CCSCC1,-0.8,7.94µM*,3.9%,5.8%,-7.3%,6.8%
Cc1cc(C(=O)Nc2ccc(Br)cc2)cs1,-3.0,?,11.2µM*,-6.7%,-10.7%,?
CCC(=O)c1ccc(OCc2ccc(C#N)cc2)cc1,-1.1,3.55µM*,2.2%,2.9%,7.3%,?
COc1ccccc1NC(=O)N1CC=C(c2c[nH]c3ccccc23)CC1,/,/,20.8%,/,/,/
CC1(C)CC(=O)c2cnc(N3CCc4ccccc4C3)nc2C1,-1.9,7.08µM*,5.5%,-0.1%,-13.5%,1.7%
COc1ccc(CC(=O)Nc2ccc(S(=O)(=O)Nc3nccs3)cc2)cc1,1.7,0.1%,0.3%,-4.0%,-27.2%,0.4%
Cc1cc(C)cc(OCC(=O)Nc2nc(-c3cccnc3)cs2)c1,-2.5,-38.5%,3.6%,-21.8%,9.5%,0.2%
O=C(CCNC(=O)c1ccc(Cl)cc1)NCCC1=CCCCC1,1.6,7.94µM*,0.0%,-10.2%,0.0%,?
Cc1cc(=O)[nH]c2nnc(-c3ccc(Br)cc3)n12,7.6,3.98µM*,0.2%,-2.8%,9.6%,?
Cc1ccc(NC(=O)CSc2nc(-c3ccccc3Cl)nc3cc(=O)[nH]n23)c(C)c1,/,-0.1%,-0.7%,/,/,/
Cc1ccc(C(=O)N/N=C/C2=Cc3ccccc3OC2C)cc1 (centres undefined),-2.1,44.0%,3.6%,11.8%,16.1%,16.9%
O=C(c1nc2ccccc2[nH]1)c1ccccc1[N+](=O)[O-],-0.2,11.2µM*,3.3%,-9.2%,5.0%,-13.1%
CC(C)(C)/C(O)=C/c1nc2ccccc2[nH]c1=O,0.2,20.4%,-1.5%,8.9%,16.6%,1.0%
COc1cccc(C(=O)N(C)C(C)c2nc3ccccc3s2)c1 (centres undefined),-0.7,9.4%,-0.2%,-4.1%,-2.1%,1.7%
CC(=O)c1cc2c(=O)c3cc(C)ccc3oc2nc1C,-0.3,11.2µM*,2.8%,6.5%,-11.8%,?
N#CCCCC1(CCCC#N)OCCO1,0.0,11.8%,-0.3%,/,3.1%,/
Cc1ccc(C2=Nc3cccnc3C(c3ccccc3)=NN2)cc1,-0.2,6.31µM*,2.8%,16.4%,-0.4%,5.5%
Fc1cccc(Cl)c1Cn1nnc(-c2ccc3c(c2)OCO3)n1,-2.7,8.91µM*,-0.3%,9.0%,-0.5%,-1.2%
c1ccc(CCNc2nc(-c3cccnc3)cs2)cc1,2.6,8.91µM*,2.6%,-1.6%,?,?
SMILES,IL-2 act,BRCA1 expr up,Nrf2 activator,N370S GC,Integrin act MD,BCR signal inh
O=C(/C=C/c1ccccc1)Oc1cccc(C(=S)N2CCOCC2)c1,-0.8,3.6%,15.7%,3.3%,8.0%,10.7%
Fc1ccc(COc2cccc(CNCc3ccncc3)c2)cc1,-0.5,-31.4%,3.1%,-10.5%,-31.6%,-0.7%
CCCCNC(=O)C(NC(=O)c1ccc2ccccc2c1)C(=O)c1ccccc1 (centres undefined),-0.9,/,/,/,/,/
CCOc1ccc2c(c1)sc(=NC(=O)C1CC1)n2C,-0.3,2.82µM*,3.9%,12.6%,25.9%,/
CCOC(=O)c1cnc(-c2ccccc2)nc1-c1ccccc1,-0.7,-38.4%,7.94µM*,?,-9.2%,?
COc1ccc2nc(C)cc(NCc3ccc(F)cc3)c2c1,65.3*,-35.0%,7.9%,0.0%,-60.9%,?
CCCCn1cnc2cc(NCc3ccccc3Cl)ccc21,/,8.7%,3.5%,/,/,/
CC1=CC(C)(C)N2C(=O)C(=O)c3cc(OC(=O)c4ccco4)cc1c32,-0.2,-1.8%,19.2%,1.6%,-38.4%,11.2µM*
CCOc1ccc2c(c1)S/C(=C\c1cccs1)C(=O)N2,60.2*,?,?,2.1%,-10.0%,?
Cc1cccc(NC(=O)c2ccc(OC3CSC3)cc2)c1,-0.2,11.2µM*,-0.4%,28.2%,-10.2%,?
c1ccc(-c2cnc(-c3ccccc3)nn2)cc1,0.7,14.0%,2.82µM*,/,3.6%,/
O=C(Cc1cn2ccsc2n1)OCc1ccccc1,0.3,31.8%,-0.8%,1.2%,5.4%,?
Cc1ccc(S(=O)(=O)N2CCN(c3nc(-c4cccs4)nc4ncccc34)CC2)cc1,/,24.8%,/,/,/,/
Cc1cc(C)n(-c2nc(NC(C)C)nc(NC(C)(C)C)n2)n1,/,-5.6%,/,/,/,/
O=S1(=O)[C@H]2C[C@H](CO)O[C@@]2(CO)CN1Cc1ccc(-c2cccc(Cl)c2)cc1,-0.1,-8.0%,5.3%,/,-7.5%,?
Cn1c(=O)c(/C=C/c2ccccc2)nc2ccccc21,0.0,-12.5%,5.01µM*,9.9%,-28.2%,-13.6%
Clc1ccc(-c2nc3ccccc3[nH]2)cn1,-1.7,67.2%,7.4%,-1.5%,4.5%,26.3%
CCOC(=O)c1c(C)oc2nc(C)nc(Nc3cc(C)ccc3OC)c12,/,/,0.0%,/,/,/
Cc1cc(C)cc(C(=O)NC(=S)Nc2ccc3c(c2)OCCO3)c1,-5.3,?,2.9%,2.2%,-32.3%,-18.4%
CCN(N=O)c1ccc(/C=C2\C=Cc3ccccc32)cc1,/,14.8%,/,/,/,/
CC(=O)OCC1OC(C#Cc2ccccc2)C=CC1O (centres undefined),/,/,/,2.9%[12.8 µM],/,/
Cc1nc2nc(NC(=O)c3ccc(F)cc3)[nH]n2c(=O)c1Cc1ccccc1,/,/,-1.4%,/,/,/
O=C(Nc1ccccc1)OCC1CCCN2CCCCC12 (centres undefined),-1.6,8.3%,-1.0%,14.6%,-26.8%,?
Cc1ccc(OCCn2c(=O)sc3ccccc32)cc1,-3.5,5.62µM*,7.5%,19.8%,24.8%,-6.5%
CC(C)N(C(=O)COC(=O)c1ccc(Cl)c(S(N)(=O)=O)c1)C(C)C,-7.5,5.7%,0.2%,-6.7%,5.1%,1.6%
CC(C)=CCC1(CC=C(C)C)C(=O)C(C(=O)c2ccccc2)=C2OC(C)(C)CCC2(CC=C(C)C)C1=O (centres undefined),/,/,/,-9.8%[12.8 µM],/,/
